# Structures can show the parent of a compound that is named as a salt.
# Test system: Saccharomyces cerevisiae BY4741 SeMeCo community
# Test: z-score of subpopulation abundance vs DMSO median, subpopulation auxotrophic for HM; higher = larger share of this subpopulation than in DMSO controls
# Conditions: 10 µM; 24 h; SM minimal medium; subpopulation (auxotrophy): HM
# Description: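 Fluorescent four-plasmid SeMeCo (self-establishing metabolically cooperating S. cerevisiae BY4741 community; plasmids pH-mRuby2, pL-mWasabi, pU-eCFP, pM-TagRFP657) was grown 24 h in minimal SM medium with each Selleck FDA-approved drug at 10 µM in 384-well plates. Cells were fixed and imaged by high-content confocal microscopy. For each auxotrophic subpopulation (and the prototroph), a z-score gives the deviation from the DMSO vehicle-control population median.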
row,SMILES,z-score of subpopulation abundance
1,CCC(=O)c1c(O)cc(O)cc1O [Flopropione],0.19
2,Cc1nnc(SCC2=C(C(=O)O)N3C(=O)[C@@H](NC(=O)Cn4cnnn4)[C@H]3SC2)s1 [Cefazolin Sodium],0.05
3,COC(=O)C1=C(C)NC(C)=C(C(=O)OCCN2CCN(C(c3ccccc3)c3ccccc3)CC2)C1c1cccc([N+](=O)[O-])c1 (stereo not given) [Manidipine 2HCl],2.87
4,Clc1ccc(C(Cn2ccnc2)OCc2c(Cl)cccc2Cl)c(Cl)c1 (stereo not given) [Isoconazole nitrate],3.75
5,COc1ccc2[nH]c([S@@+]([O-])Cc3ncc(C)c(OC)c3C)nc2c1 [NEXIUM (esomeprazole magnesium)],0.8
6,N=C(N)NS(=O)(=O)c1ccc(N)cc1 [Sulfaguanidine],-0.09
7,COc1ccc(C2CNC(=O)C2)cc1OC1CCCC1 (stereo not drawn) [S- (+)-Rolipram],-0.72
8,O=C(N[C@H](CO)[C@H](O)c1ccc([N+](=O)[O-])cc1)C(Cl)Cl [Chloramphenicol],-0.25
9,CN(C)CCC[C@@]1(c2ccc(F)cc2)OCc2cc(C#N)ccc21 [Escitalopram Oxalate],-0.98
10,CC(C)(C)C1CCC(CC2=C(O)c3ccccc3C(=O)C2=O)CC1 (stereo not given) [Buparvaquone],1.55
11,CC1(C)[C@H](C(=O)O)N2C(=O)C[C@H]2S1(=O)=O [Sulbactam sodium],0.23
12,NC(=O)C(c1ccccc1)(c1ccccc1)[C@@H]1CCN(CCc2ccc3c(c2)CCO3)C1 [Darifenacin HBr],-0.73
13,CC(C)c1nc(N(C)S(C)(=O)=O)nc(-c2ccc(F)cc2)c1/C=C/[C@@H](O)C[C@@H](O)CC(=O)O [Rosuvastatin Calcium],3.45
14,CCCN1CCCC[C@H]1C(=O)Nc1c(C)cccc1C [Ropivacaine],-0.51
15,CN1CCC(=C2c3ccccc3CCc3sccc32)CC1 [Pizotifen Malate],-0.03
16,CN1[C@@H]2CC[C@H]1C[C@@H](OC(c1ccccc1)c1ccccc1)C2 [Benztropine mesylate],-0.56
17,CN[C@@H]1[C@@H](O)[C@@H](O[C@@H]2[C@@H](O)[C@H](O[C@H]3O[C@H](CN)[C@@H](O)[C@H](O)[C@H]3O)[C@@H](N)C[C@H]2NC(=O)[C@@H](O)CN)OC[C@]1(C)O [Isepamicin Sulphate],-0.49
18,O=C(Nc1c(Cl)cncc1Cl)c1ccc(OC(F)F)c(OCC2CC2)c1 [Roflumilast],-0.18
19,CCN1CCN(C(=O)N[C@@H](C(=O)N[C@@H]2C(=O)N3C(C(=O)O)=C(CSc4nnnn4C)CS[C@H]23)c2ccc(O)cc2)C(=O)C1=O [Cefoperazone],0.3
20,CCOc1cc(N)c(Cl)cc1C(=O)NCC1CN(Cc2ccc(F)cc2)CCO1 (stereo not given) [Mosapride],-0.23

row,SMILES,z-score of subpopulation abundance
1,Cc1nccn1CC1CCc2c(c3ccccc3n2C)C1=O (stereo not given) [Ondansetron HCl],-0.93
2,COc1ncnc(NS(=O)(=O)c2ccc(N)cc2)c1OC [Sulfadoxine],-0.26
3,C[C@H]1O[C@@H](O[C@H]2[C@@H](O)C[C@H](O[C@H]3[C@@H](O)C[C@H](O[C@H]4CC[C@@]5(C)[C@H](CC[C@@H]6[C@@H]5C[C@@H](O)[C@]5(C)[C@@H](C7=CC(=O)OC7)CC[C@]65O)C4)O[C@@H]3C)O[C@@H]2C)C[C@H](O)[C@@H]1O [Digoxin],-0.55
4,COc1ccc2[nH]c([S+]([O-])Cc3ncc(C)c(OC)c3C)nc2c1 (stereo not given) [Omeprazole],0.37
5,CC(=O)OCC1=C(C(=O)O)N2C(=O)C(NC(=O)CSC(=NC(C)C)NC(C)C)C2SC1 (stereo not given) [Cefathiamidine],-0.6
6,CCOC(=O)C1=C(C)NC(C)=C(C(=O)OCC)C1c1ccccc1/C=C/C(=O)OC(C)(C)C [Lacidipine],1.9
7,COc1ccc2cc([C@H](C)C(=O)O)ccc2c1 [Naproxen],-0.37
8,COc1ccc(Cl)cc1C(=O)NCCc1ccc(S(=O)(=O)NC(=O)NC2CCCCC2)cc1 [Glyburide (Glibenclamide)],0.56
9,Cc1ncc([N+](=O)[O-])n1C [Dimetridazole],-0.42
10,CC[C@H](c1ccc(O)cc1)[C@@H](CC)c1ccc(O)cc1 [Hexestrol],-0.94
11,O=C(O)C1=C(CSc2nnnn2CS(=O)(=O)O)CS[C@@H]2[C@H](NC(=O)[C@H](O)c3ccccc3)C(=O)N12 [Cefonicid sodium],-0.77
12,O=c1ccc2ccc(OCCCCN3CCN(c4cccc5sccc45)CC3)cc2[nH]1 [Brexpiprazole],0.35
13,Cc1ncc([N+](=O)[O-])n1CCOC(=O)c1ccccc1 [Metronidazole Benzoate],0.12
14,CN1CCCN=C1/C=C/c1cccs1 [Pyrantel Pamoate],0.03
15,CC[C@@H]1/C=C(\C)C[C@H](C)C[C@H](OC)[C@H]2O[C@@](O)(C(=O)C(=O)N3CCCC[C@H]3C(=O)O[C@H](/C(C)=C/[C@@H]3CC[C@H](Cl)[C@H](OC)C3)[C@H](C)[C@@H](O)CC1=O)[C@H](C)C[C@@H]2OC [Pimecrolimus],1.95
16,N#CC(c1ccc(Cl)cc1)c1c(Cl)cc(-n2ncc(=O)[nH]c2=O)cc1Cl (stereo not given) [Diclazuril],-0.31
17,CC(=O)[C@@]1(O)CC[C@H]2[C@@H]3C[C@H](C)C4=CC(=O)CC[C@]4(C)[C@H]3CC[C@@]21C [Medroxyprogesterone],-0.02
18,CC1CCc2cc(F)cc3c(=O)c(C(=O)O)cn1c23 (stereo not given) [Flumequine],-1.42
19,CCCCNc1ccc(C(=O)OCCN(C)C)cc1 [Tetracaine HCl],0.5
20,CC(C)[C@H](N)C(=O)OCC(CO)OCn1cnc2c(=O)[nH]c(N)nc21 (stereo not given in full) [Valganciclovir HCl],-0.64

# Reference: the supplement of paper PMC8975748
